Source: PubChem BioAssay (National Center for Advancing Translational Sciences (NCATS))
Hits are enriched below; roughly 1.7% of the tested compounds scored in any of these assays.
GLP-1R agonist – activates the human GLP-1 receptor. HEK293 GLP-1R CRE-luciferase, luminescence, 4-6 h; cells express a hypersensitive GLP-1R form. AID 624172. 0.007% of 380,000 active. Potency, µM (series often up to 45.6 µM), hits mostly activators. P43220
GLP1R inv ag – GLP-1 receptor (human) inverse agonism. P43220. HEK293 GLP-1R CRE-luciferase, luminescence, 24 h; GLP-1R form is constitutively active. Potency, µM (highest dose often 38.3 µM), actives largely listed as inhibitors. 1.6% of 410,000 active. AID 624417; also: nearly all actives have a fitted effect of over 55% in size
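Constitutively active GLP-1R drives a cAMP-responsive luciferase in stably transfected HEK293 cells; test compounds are added after overnight (12 h) attachment and left 24 hr, and signal loss in luminescence marks inhibition.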
PTHR1 ag – activates the human parathyroid hormone receptor PTHR1 | HEK293 GP2 PTHR1 cells, GloSensor cAMP luminescence, 1 h | Q03431 | 0.075% of 410,000 active | Potency, µM (doses to about 115 µM), usual class: activators; also: nearly all actives have a fitted effect of over 55% in size
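HEK-293-derived GP2 cells expressing PTHR1 and a GloSensor cAMP reporter, 3,000/well, plated overnight, given luciferin plus IBMX (each 0.5 mM as added) for 1 h at 37 °C, then compound for 1 h at 37 °C. Luminescence was read after 15 min at room temperature.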
GLP1R cytotox – cytotoxicity in counter-screen for GLP-1R inverse agonists. Potency, µM (doses to about 38.3 µM), actives largely listed as inhibitors. HEK293 cAMP-luciferase reporter cells, luminescence, 24 h. 0.13% of 410,000 active. AID 624418;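 also: loss of luciferase light is scored as toxicity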
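1536-well qHTS counterscreen of the MLSMR; 200 cells/uL, 12 h pre-incubation, 23 nL cpd, 24 h at 37 deg C 5% CO2, luciferase detection reagent, 12 min RT, luminescence. Inhibition = undesired.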
Numbers stand for hits; i = inactive; ? = inconclusive; nt = not tested or not shown; [ ] = dose if it differs, or a comment. Calls follow the shape of the dose curve; as a rule, active = well fitted curve in the direction sought with a large enough effect; inconclusive = small, poorly fitted or top-dose-only effect, or another doubt; inactive = no such curve, though single readings can be large; an effect the other way counts as inactive or inconclusive.

SMILES	GLP-1R agonist	GLP1R inv ag	PTHR1 ag	GLP1R cytotox
Cc1cc(N)n2ncc(-c3ccc(F)cc3)c2n1	i	i	i	i
O=C1/C(=C/c2cccc(Br)c2)SC(=S)N1CCC(=O)N(CCO)c1ccccc1	i	11µM	i	i
COc1ccc(-c2nc3c(C(=O)NCCN(C)C)cccc3c3ccccc23)cc1	i	10µM	i	?
O=C(CN(Cc1ccc(Br)cc1)S(=O)(=O)c1ccccc1)NCc1ccccn1	i	i	i	i
COC(=O)C(Oc1ccc2c(-c3ccc(OC)cc3)cc(=O)oc2c1)c1ccccc1 (centres undefined)	i	i	i	i
O=C(CNC(c1ccccc1)c1ccccc1)NCc1ccccc1Cl	i	10µM	i	i
Cc1cccc2nc3ccccc3cc12	i	i	i	i
CC1=CC(C)(C)n2c(O)c(N=NC(N)=S)c3cccc1c32	i	4.5µM	i	?
Cc1ccc(OCC(=O)N2N=C(C(F)(F)F)CC2(O)C(C)(C)C)cc1C (centres undefined)	i	i	i	i
CCOc1ccc(CCNC(=O)c2sc3ncccc3c2-n2cccc2)cc1OCC	nt	i	i	i
Cc1cccc(NC(=O)CSc2cccc3cccnc23)c1	i	i	i	i
CC(C)c1ccc(NC(=O)c2cc(S(=O)(=O)NCc3ccccc3Cl)ccc2F)cc1	nt	6.3µM	i	?
CCCC[C@@H](CN[C@H](C)CNC)NCC1CCC(C(C)(C)C)CC1 (some centres undefined)	i	11.2µM	i	?
CCc1c(CN2CCN(c3cccc(C)c3C)CC2)csc1C	nt	i	i	i
O=C(CC1Sc2ccccc2NC1=O)NNc1cccc(Cl)c1Cl (centres undefined)	i	2µM	i	i
O=c1c2ccccc2nc(SCCN2CCOCC2)n1CCc1ccccc1	i	10µM	i	i
CCC1CN(C(=O)Nc2cccc3c2CCCC3)c2ccccc2O1 (centres undefined)	nt	?	i	i
COc1ccc(/C=N/N2CCOCC2)cc1Cn1nc(C)c([N+](=O)[O-])c1C	i	i	i	i
O=C(c1ccc(OC2CCN(Cc3ccccc3OC(F)F)CC2)cc1)N1CCCC1	i	3.2µM	i	i
CC(=O)Nc1cccc(-c2ccnc3c2CC(C(=O)Nc2cccc(NS(C)(=O)=O)c2)O3)c1 (centres undefined)	i	i	i	i
O=Cc1ccc(Oc2cc(-c3ccccc3)nc(-c3ccccc3)n2)cc1	i	i	i	i
Cc1ccc(C)c(Cn2c(C3CC(=O)N(c4ccccc4C)C3)nc3ccccc32)c1 (centres undefined)	nt	?	i	i
COc1cccc(CSc2nc3n(n2)C(CC(C)C)C(C(=O)Nc2ccccc2OC)=C(C)N3)c1 (centres undefined)	nt	i	i	i
O=C(Oc1ccccc1)c1cccc2cccc(C(=O)Oc3ccccc3)c12	i	10µM	i	i
COc1ccccc1OCCn1c(COc2cc(C)ccc2C)nc2ccccc21	nt	i	i	i
SMILES	GLP-1R agonist	GLP1R inv ag	PTHR1 ag	GLP1R cytotox
CCNC(=O)C1Cc2ccccc2CN1S(=O)(=O)c1ccc(F)cc1 (centres undefined)	i	i	i	i
Cc1cc(NC(=O)CON=C(N)CC(=O)Nc2ccccc2Cl)ccc1Br	i	10µM	i	i
Cc1ccccc1C(=O)Nc1nnc(S(=O)(=O)N2c3ccccc3CC2C)s1 (centres undefined)	nt	11µM	i	i
Cc1ccc2c(c1)c1c(n2CC(O)Cn2c(C)nc3ccccc32)/C(=N\O)CCC1 (centres undefined)	i	10µM	i	?
CCCN(C(=O)c1cc2c(=O)n(CC)c3ccccc3c2s1)c1ccccc1F	i	i	i	i
Cc1ccc(NC(=O)C2CCCN(c3ncnc4onc(C)c34)C2)cc1Cl (centres undefined)	nt	i	i	i
CC(C)c1ccc(S(=O)(=O)N2CCC(C(=O)NCC3(N(C)C)CCCCC3)CC2)cc1	i	?	i	i
CC(=NNc1ccc2ccccc2n1)c1ccccc1O	i	2.8µM	i	?
CCn1c(SCC(=O)N2CCN(c3ccccc3)CC2)nnc1-c1c[nH]c2ccccc12	i	3.98µM	i	i
O=C(CCl)Nc1ccc(N=Nc2ccccc2)cc1	i	?	i	?
Cc1ccc(C(=O)Cn2c(=N)n(CCN3CCOCC3)c3ccccc32)cc1	i	?	i	2.5µM
Cc1cccc(C)c1NC(=O)CCCn1c(=O)c2cccn2c2ccccc21	nt	i	i	i
COc1ccc(NCC(=O)n2c(C)c(C)c3ccccc32)cc1	i	i[7.66 µM]	i	i[7.66 µM]
C=C(C)c1cccc(C(C)(C)NC(=O)Nc2nnc(C(C)C)s2)c1	i	10µM	i	i
CCOC(=O)c1nc(C)nc(Sc2n[nH]c(-c3cc(Cl)cc(Cl)c3)n2)c1C	i	i	i	i
